Drawing on PubChem BioAssay (Tox21), this text covers outcome for 40 compounds.

Activity calls are given as the source filed them. The call rests on the fitted dose curve; in most records, active means well fitted cell-killing curve with a large enough effect in the repeat runs; inconclusive means weak or mixed curves, or effect the other way; inactive means flat fitted curve, though single readings scatter.

A short description of this assay: qHTS assay to identify small molecule HDAC inhibitors - cell viability counter screen (AID 1259365). Further: nearly all actives have a fitted effect of over 50% in size. The settings on record: HCT-116 viability, CellTiter-Glo ATP luminescence, 2 h; series mostly up to 92.4 µM. From the text:
U.S. Tox21 Program National Center for Advancing Translational Sciences [NCATS] NIH Chemical Genomics Center [NCGC] U.S. Environmental Protection Agency [EPA] National Institutes of Environmental Health Sciences [NIEHS] National Toxicology Program [NTP] U.S. Food and Drug Administration [FDA] Tox21 Assay Overview: Histone deacetylases (HDACs) are a group of epigenetic enzymes that regulate gene expression by histone deacetylation. HDACs are capable of introducing epigenetic modifications and such aberrations contribute to the onset and progression of several human diseases, thus making HDACs a popular therapeutic target. For identifying endogenous class I/II HDAC inhibitors a homogenous, luminogenic HDAC I/II cell based assay was used to measure the relative activity of class I and II HDACs from cells. Wild type HCT-116 cells were used to screen Tox21 compound libraries for identifying class I/II HDAC inhibitors.
Tox21 Assay Protocol Summary: HCT-116 cells were dispensed at 1,500 per well in 5uL of culture medium into white solid bottom 1536-well plates (Greiner Bio-One, Monroe, NC) using a Multidrop Combi (Thermo Scientific, Waltham, MA) dispenser. The assay plates were incubated at 37 C and 5% CO2 for an overnight, and then 23nL of compounds dissolved in DMSO and positive control were transferred using a Pintool station (Wako, San Diego, CA). The assay plates were incubated at 37C and 5% CO2 for 2hr. After compound treatment, 4uL of CellTiter-Glo reagent (Promega Corporation, Madison, WI) was added to each well of the assay plates using Flying Reagent Dispenser (FRD, Aurora Discovery, San Diego, CA) and incubated the assay plates at room temperature for 30min. The luminescence signal was quantified using a ViewLux plate reader (Perkin Elmer, Shelton, CT).
For `O=C(CC(=O)C(F)(F)F)c1ccccc1`, the call was inactive.

On to `CCC1(C)NC(=O)NC1=O` (stereo not given), for which the outcome was inactive.

As for `CCOc1ccc(NC(N)=O)cc1`, the compound was classed as inactive.

Take `CC(=O)O[C@H]1CC[C@@]2(C)C(=CC[C@@H]3[C@@H]2CC[C@]2(C)C(C(C)=O)=CC[C@@H]32)C1`: the result was inactive.

On to `CN(C)CCOc1ccccc1Cc1ccccc1`, for which the call was inactive.

`CC1=CC(=O)CC(C)(C)C1=O`: the call was inactive.

As to `O=C(O[C@@H](C(=O)O)[C@@H](OC(=O)c1ccccc1)C(=O)O)c1ccccc1`, the compound was classed as inactive.

For the compound `CCC(=O)c1ccc2c(c1)N(CCCN(C)C)c1ccccc1S2`, the call was inactive.

On to `COC(=O)c1ccc(OC)cc1`, for which the call was inactive.

Consider `O=[N+]([O-])c1nccn1CO[C@@H](CO)[C@H](O)CO`, for which the compound was called inactive.

As for `Cc1cc(S(=O)(=O)O)c(N)cc1Cl`, the call was inactive.

Turning to `O=c1[nH]cnc2c1ncn2[C@@H]1O[C@H](CO)[C@@H](O)[C@H]1O`, the compound was called inactive.

`CC(C)(C)c1cccc(O)c1`: the compound was classed as inactive.

In the case of `COc1cc(C)ccc1C(C)C`, the compound was called inactive.

Turning to `FC(F)(F)c1ccccc1`, the outcome was inactive.

As to `CC(C)=CCCC(C)CCOC=O` (stereo not given), the call was inactive.

Turning to `CCN(CC)C(=O)N(CC)CC`, the compound was called inactive.

As for `C=O`, the call was inactive.

For the compound `CC(C)CCCCCCc1ccc(OCCOCCO)cc1`, the result was inactive.

For `Cc1cn([C@@H]2O[C@H](CO)[C@@H](O)[C@@H]2F)c(=O)[nH]c1=O`, the result was inactive.

As for `CCN[C@H]1CN(CCCOC)S(=O)(=O)c2sc(S(N)(=O)=O)cc21`, the compound was called inactive.

`CCN(CC)CCOc1ccc(Cc2ccccc2)cc1`: the outcome was inactive.

`Cc1ccc(C)c(N)c1`: the compound was called inactive.

Regarding `Cc1c(-c2ccccc2)oc2c(C(=O)OCCN3CCCCC3)cccc2c1=O`, the compound was called inactive.

Regarding `CC(=O)N(CC(O)CN(C(C)=O)c1c(I)c(C(=O)NCC(O)CO)c(I)c(C(=O)NCC(O)CO)c1I)c1c(I)c(C(=O)NCC(O)CO)c(I)c(C(=O)NCC(O)CO)c1I` (stereo not given), the compound was called inactive.

On to `O=C(O)C(=O)Cc1c[nH]c2ccccc12`, for which the compound was called inactive.

With `CN1CCN(c2c(F)cc3c(=O)c(C(=O)O)cn(CCF)c3c2F)CC1`, the outcome was inactive.

For the compound `CC(C)C[C@H](NC(=O)OCC1c2ccccc2-c2ccccc21)C(=O)O`, the result was inactive.

For the compound `OCC(CBr)(CBr)CBr`, the outcome was inactive.

With `O=C1CCC(C2CCCCC2)CC1`, the result was inactive.

On to `O=C1CCCCCCCCCCC(=O)OCCO1`, for which the outcome was inactive.

On to `CCCCNc1ccc(C(=O)OCCN(CC)CC)cc1`, for which the compound was called inactive.

Turning to `COC(=O)/C=C(/C)N`, the outcome was inactive.

As to `CO[Si](C)(C)OC`, the result was inactive.

Turning to `CC(C)(CO)[C@@H](O)C(=O)NCCC(=O)O`, the call was inactive.

`CCCCCCCOC(=O)CCC`: the call was inactive.

On to `CCCC1CCC(=O)O1` (stereo not given), for which the compound was classed as inactive.

On to `CCOC(=O)c1cc(=O)c2c(OCC(COc3cccc4oc(C(=O)OCC)cc(=O)c34)OC(=O)[C@@H](N)CCCCN)cccc2o1`, for which the result was inactive.

For the compound `CCc1cc2cc(OC)c(OC)cc2c(Cc2ccccc2)n1`, the call was inactive.

With `CCCOCCC`, the outcome was inactive.
